D1 ag = activates the human D1 dopamine receptor | activation, % at 2 µM | hit rate 1% among 360,000 | HEK293 T-REx D1 cells, calcium flux, agonist mode | P21728; note: 0% is about no effect
Target sequence (P21728 whole entry, looked up): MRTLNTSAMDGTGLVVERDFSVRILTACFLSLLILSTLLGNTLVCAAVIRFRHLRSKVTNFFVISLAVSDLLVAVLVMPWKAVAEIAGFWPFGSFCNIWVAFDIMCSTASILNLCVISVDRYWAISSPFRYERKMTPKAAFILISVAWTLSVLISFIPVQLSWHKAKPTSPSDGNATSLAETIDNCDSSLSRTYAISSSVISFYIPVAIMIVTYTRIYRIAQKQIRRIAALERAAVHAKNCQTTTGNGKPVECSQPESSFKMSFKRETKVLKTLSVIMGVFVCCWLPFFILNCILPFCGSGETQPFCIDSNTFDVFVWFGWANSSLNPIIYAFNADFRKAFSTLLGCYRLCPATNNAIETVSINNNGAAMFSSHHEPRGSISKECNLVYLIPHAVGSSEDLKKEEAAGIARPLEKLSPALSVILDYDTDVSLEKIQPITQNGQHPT
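Agonism was scored from calcium flux recorded over 180 s (1 read/s) after pintool compound addition, following a 10-cycle baseline. Cells were inducible force-coupled HEK293 TREx D1, plated overnight at 30 C and loaded with no-wash calcium dye.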
D1 potentiator = potentiators of human D1 dopamine receptor; P21728; HEK293 TREx D1 cells, calcium flux, dopamine EC20 potentiation; potentiation, % at 10 µM; hit rate 0.036% among 360,000; AID 504651; in the data active = potentiation above about 30%; note: 0% is about no effect
TRHR agonist = TRH receptor (human) agonism | hit rate 0.18% among 360,000 | TRHR cells, calcium flux fluo-8, FDSS agonist mode | P34981 | AID 493084 | activation, % at 2 µM; note: 0% is about no effect
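TRHR-expressing cells, plated overnight in medium with 10% serum, were loaded with fluo-8 calcium dye at room temperature. After a 10 s baseline, library compound was pin-added and calcium release was recorded kinetically (ex 480/em 530) as agonist response.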
D1 antagonist = blocks dopamine activation of the human D1 receptor; P21728; HEK293 TREx D1 cells, calcium flux, dopamine EC80; hits give low values; activity change, negative = inhibition, % at 10 µM; hit rate 3.2% among 360,000; AID 504652; in the data active = activity change below about -30%; note: % is set by controls: 0 for no effect and ±100 for the full control effect
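Tetracycline-induced HEK293 Trex D1 cells, force-coupled to calcium, dye-loaded; compounds added and read 180 s, then EC80 dopamine added and calcium flux tracked kinetically another 180 s.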
TRHR enhancer = TRH receptor (human) allosteric enhancement; hit rate 0.66% among 360,000; TRHR cells, fluo-8 calcium fluorescence, EC20 TRH enhancement; AID 493056; P34981; enhancement, % at 2 µM; in the data active = enhancement above about 30%; note: 0% is about no effect
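Enhancer read-out: after compound pinning and an initial kinetic agonist-mode read, an EC20 of TRH (10 nM final) was injected and fluo-8 calcium signal (Ex 480/Em 530) followed at 1 s/cycle for 100 cycles in TRHR-expressing cells.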
* marks the source's active call; other numbers are inactive results; . = no result shown; ! = a repeat was not active. The list is not random: actives were taken first. Their share in the collection is about 4.7%. Cut-off read from the data, not from the text of the source, unless noted: active = activation above about 30%; inactive = the rest.

SMILES	D1 ag	D1 potentiator	TRHR agonist	D1 antagonist	TRHR enhancer
CC(=O)Nc1ccc(OC(=O)N(C)c2ccccc2)cc1	2.5	-2.7	0.6	11.8	2.9
CCOC(=O)C1CCCN(c2ccc([N+](=O)[O-])c3nonc23)C1 (stereo not drawn)	752.3*	15.1	247.8*	-28.6	33.0*
COC(=O)C1=C(c2cccc(OCc3ccccc3)c2)C[C@@H]2CC[C@H]1N2C(=O)NCc1ccc(OC)cc1	2.8	41.1*	0.6	5.2	0.9
Cc1ccccc1Cn1cccc(C(=O)Nc2cc(Cl)ccc2C#N)c1=O	5.5	-4.2	0.4	-7.3	-2.6
CC1CCCC(NC(=O)CNC(=S)N2CC3CC(C2)c2cccc(=O)n2C3)C1C (stereo not drawn)	1.0	-2.8	0.0	-2.7	-0.2
CC1CCCCN1C(=O)c1ccc(N2CC3CC(C2)c2cccc(=O)n2C3)c([N+](=O)[O-])c1 (stereo not drawn)	0.8	0.7	-0.7	2.1	-5.2
CC[C@@H](CO)NC(=O)[C@@H]1C=C2c3cccc4c3c(cn4C)C[C@H]2N(C)C1	18.0	-2.8	14.9	-76.8*!	-4.1
CN1CC(C(=O)c2cccc(C(F)(F)F)c2)C(c2ccc(Cl)cc2)C1 (stereo not drawn)	30.8*	-9.9	-1.1	-6.4	4.0
Cc1cc(OCC(=O)N2CCN(CCc3ccncc3)CC2)cc(C)c1Cl	3.9	0.9	-0.8	-2.3	12.8
O=c1[nH]c(=O)n(C2CCCCC2)c(O)c1/C=C/C=Nc1ccccc1	174.8*	-8.8	63.3*	-0.9	16.9
CCC(=O)Nc1ccccc1	1.1	1.6	0.1	3.8	-2.8
Cc1[nH]c2ccccc2c1CCNCc1ccco1	10.9	-2.7	1.3	-40.7*	2.1
Cc1[nH]c2ccccc2c1CCNCc1cccnc1	2.6	-1.1	0.0	1.9	5.0
O=c1c2ccccc2nc(/C=C/c2ccccc2F)n1-c1cccc(O)c1	0.5	-0.8	0.4	2.2	-5.2
CC(C)(C)P(=O)(N1CCOCC1)N1CCOCC1	2.7	-0.1	0.6	-4.5	-8.2
CC(=O)Nc1ccc(OC(=O)N(C)c2ccc(C)cc2)cc1	0.9	-6.4	0.1	-38.0*	2.3
CC(=O)Nc1cc(C(=O)N2CCC3(CC2)OCCO3)ccc1S(=O)(=O)c1ccc(Cl)cc1	2.0	-2.5	0.1	-87.2*	4.7
CC(=O)O[C@H]1C[C@@H]2CC[C@@H]3[C@H](CC[C@]4(C)C(=O)CC[C@@H]34)[C@@]2(C)C[C@@H]1OC(C)=O	3.2	-6.5	-1.0	-41.0*	-4.4
O=S1(=O)N(Cc2ccccc2)CCCN1Cc1cccc(Cl)c1	7.4	-0.8	-0.7	0.1	-3.7
COc1ccc2c(c1)CC1(CN2C)C(=O)NC(=O)N(c2ccc(C)cc2)C1=O (stereo not drawn)	2.2	11.6	0.6	-0.4	-3.0
Cc1ccc(N2C(=O)CC(=O)NC2=O)cc1	4.8	-4.8	-0.3	-8.9	1.4
CCN1C(=O)NC(=O)/C(=C\c2cn(CC(=O)N3CCCCC3C)c3ccccc23)C1=O (stereo not drawn)	11.4	-1.4	2.9	-30.5*	-18.7
c1ccc(CNc2c3c(nc4ccccc24)CCC3)cc1	22.4	-19.8	0.3	-49.8*	8.4
Cc1ccc(-n2c(O)c(C=NC3CCCC3)c(=O)[nH]c2=O)c(C)c1	1.0	-0.3	-0.1	5.7	40.6*
COC(=O)C1=C(c2ccc(OCc3ccccc3)cc2)C[C@@H]2CC[C@H]1N2C(=O)NCc1cccc(OC)c1	5.4	2.7	0.8	-5.8	0.3
SMILES	D1 ag	D1 potentiator	TRHR agonist	D1 antagonist	TRHR enhancer
COc1ccc(-n2c(O)c(/C=C/C=Nc3ccccc3)c(=O)[nH]c2=O)cc1	91.2*	-3.1	29.6	4.8	-0.7
CC(C)(C)c1ccc(OCC(=O)Nc2ccc(Cl)cc2C(=O)c2ccccc2)cc1	-0.1	-0.2	-0.3	7.7	-1.3
CN1CCN(c2nc(Cl)ncc2F)CC1	4.3	-10.8	1.0	-32.2*	-2.3
CCOC(=O)c1ccc(NC(=O)c2cccn(Cc3ccc(C)cc3)c2=O)cc1	10.4	-2.2	0.5	.	-7.7
O=c1c2ccccc2nc(/C=C/c2ccccc2O)n1-c1ccccc1O	30.8*	-6.3	12.2	-21.6	-0.4
CNC(C)Cc1ccccc1Sc1ccc(O)cc1 (stereo not drawn)	20.3	-17.4	0.8	-58.8*	1.1
COc1ccccc1N=Cc1c(O)n(C)c(=O)n(C)c1=O	2.2	0.1	-0.5	-35.4*	-1.1
Cc1cc(O)c2c3c(c(=O)oc2c1)CCC(C)C3 (stereo not drawn)	36.6*	-4.8	0.3	-35.3*	-11.6
O=C1NC(=O)C(=Cc2ccc(Oc3ccc([N+](=O)[O-])cc3)cc2)C(=O)N1	2.7	9.7	-2.3	-35.9*	3.4
Cc1nc2ccccc2c(=O)n1-c1ccc(C(=O)O)cc1	4.1	-0.5	0.5	-17.0	30.6*
Cc1nc2ccccc2c(=O)n1-c1cccc(C(F)(F)F)c1	2.3	-4.7	-0.9	2.1	0.6
COC(=O)C1=C(c2ccc(F)cc2OCc2ccccc2)C[C@@H]2CC[C@H]1N2C(=O)NC1Cc2ccccc2C1	1.6	-3.8	0.5	-31.3*	-5.8
Nc1c(C(=O)Nc2ccc(OC(F)(F)F)cc2)sc2nc3c(cc12)N1CCC3CC1	0.4	-5.2	-0.6	-9.7	-9.0
Cc1cc(C)cc(NC(=O)CN2C(=O)CN=C(c3ccccc3)c3cc(Cl)ccc32)c1	3.0	-0.8	0.1	-7.0	-3.2
COc1cc(/C=C/c2nc3ccccc3c(=O)n2-c2ccc(Br)c(C)c2)ccc1O	16.5	-0.5	15.9	-0.3	-11.9
Cc1nc2cc(C(F)(F)F)ccc2n1C1CCN(Cc2nnnn2CCc2ccccc2)CC1	1.1	1.8	0.7	-15.2	0.8
COC(=O)C1=C(c2cccc(OCc3ccccc3)c2)C[C@@H]2CC[C@H]1N2C(=O)NCc1cc(C)oc1C(F)(F)F	4.1	7.9	0.9	-30.7*	-6.4
CN1C(=O)C(=Cc2ccc(N3CCOCC3)o2)C(=O)N(C)C1=S	18.4	-0.4	13.1	5.7	6.6
CCCCc1ccc2[nH]cc(CCN)c2c1	90.0*	1.8	9.0	4.9	16.5
CC(C)CCn1c(N)c(C(=O)OCC2CCCO2)c2nc3ccccc3nc21 (stereo not drawn)	-0.5	-3.0	0.0	-36.0*	-5.1
Cc1onc(-c2c(Cl)cccc2Cl)c1C(=O)Nc1ccc2c(C(F)(F)F)cc(=O)oc2c1	3.9	0.2	-0.3	-30.3*	8.7
CCCCCc1nc2ccccc2c(=O)n1-c1ccc(Cl)cc1[N+](=O)[O-]	-0.5	1.2	0.3	-44.4*	-6.1
O=C1CN=C(c2ccccc2)c2cc(Cl)ccc2N1Cc1ccc(Cl)cc1	-1.1	-1.6	0.4	7.1	20.9
COC(C)(C)CCCC(C)C/C=C/C(C)=C/C(=O)OC(C)C (stereo not drawn)	0.4	7.5	0.2	.	8.4
CCc1ccc(N2C(=O)NC(=O)C(CCc3ccncc3)(CCc3ccncc3)C2=O)cc1	1.6	0.8	0.5	-0.6	1.1
CCCCn1c(N)c(C(=O)OCC2CCCO2)c2nc3ccccc3nc21 (stereo not drawn)	1.6	8.8	-1.4	11.7	-5.7
